Only some compounds are listed: those with a hit (about 2.5% of all), similar ones and a draw of the others.
MEKK2 WT-MEK5: raises or lowers MEK5 binding to wildtype human MEKK2 PB1 domain; Q9Y2U5; bead flow cytometry, Alexa488-MEK5 binding to MEKK2 WT; actives lie on both sides; binding response (% of control), % at 10 µM; actives 1.1% (n = 290,000); in the data active means binding response below about 67% or above about 130%
GRK2 aptamer HTS: blocks RNA aptamer binding to human GRK2. P25098. bead flow cytometry, FAM-aptamer displacement from GRK2. inhibition of aptamer binding, % at 10 µM. actives 0.59% (n = 330,000). AID 488847;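 active means inhibition of aptamer binding above 40%, roughly 3 SD of noise, on plates passing a quality check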;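 further: median bead fluorescence of bound FAM aptamer so fluorescent compounds give negative values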
MEKK2 mut-MEK5: signal of MEK5 binding to mutant human MEKK2 PB1 domain. bead flow cytometry, Alexa488-MEK5 binding to MEKK2 mutant. actives 0.35% (n = 290,000). percent response, % at 10 µM; in the data active means percent response above about 24%, passing the limit was not always enough
MEKK3 PB1 HTS: MEKK3-MEK5 PB1 interaction, increase or decrease | Q99759 | bead-based flow cytometry, Alexa488-MEK5 binding to MEKK3; actives lie on both sides; 0 = blocked by unlabeled MEK5, 100 = vehicle | binding response (% of control), % at 10 µM | actives 1.4% (n = 290,000);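 active means binding response more than 3 SD above or below the average of its plate-row segment, actives on both sides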;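 further: Alexa488 bead fluorescence after subtracting the streptavidin-only scavenger bead signal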
MEKK2wt confirm: raises or lowers MEK5 binding to wildtype human MEKK2, retest; shares compounds with MEKK3 PB1 HTS; binding response (% of control), % at 10 µM; bead flow cytometry, Alexa488-MEK5 binding to MEKK2 WT; actives lie on both sides; actives 2.4% (n = 5,900); in the data active means binding response below about 16% or above about 210%; inactive means in between
MEKK2mut confirm: signal of MEK5 binding to mutant human MEKK2, retest; percent response, % at 10 µM; bead flow cytometry, Alexa488-MEK5 binding to MEKK2 mutant; shares compounds with MEKK3 PB1 HTS; actives 2% (n = 5,900); in the data active means percent response mostly above about 71%, no sharp cut-off; inactive means mostly below about 38%;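 further: higher means compound restores mutant binding toward wildtype level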
MEKK3-MEK5 inh: confirmation of inhibitors of MEK5 binding to human MEKK3 | shares compounds with MEKK3 PB1 HTS | bead flow cytometry, Alexa488-MEK5 binding to MEKK3; hits give low values | binding response (% of control), % at 10 µM | actives 1.8% (n = 5,900) | AID 1894;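 active means binding response below 72% of control, or above a set upper limit, though filed actives all read lower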
A number is an active result; – = inactive; · = no result shown; [ ] = remark or other dose.

SMILES	MEKK2 WT-MEK5	GRK2 aptamer HTS	MEKK2 mut-MEK5	MEKK3 PB1 HTS	MEKK2wt confirm	MEKK2mut confirm	MEKK3-MEK5 inh
Clc1cccc(CNCCCSc2ncccn2)c1	139	–	27	–	–	–	–
Cc1ccc(S(=O)(=O)N2CCOCC2)cc1C(=O)Nc1ccc(-c2cn3ccsc3n2)cc1	–	–	–	–	·	·	·
O=C(CSC1=NCCS1)N1CCN(c2ccc(Cl)cc2)CC1	–	–	–	–	·	·	·
Cc1ccc(S(=O)(=O)N2CCCOC2)cc1	–	–	–	79.0[inhibitor]	–	–	–
CCCCOC(=O)C1=C(C)Nc2ncnn2C1c1cccc(OC)c1 (stereo not drawn)	–	–	–	–	·	·	·
COc1ccc(-c2ccnc(-c3ccncc3)n2)cc1	–	–	–	–	·	·	·
O=C(Nc1ccc(OC(F)F)c(Cl)c1)c1cccc(OC(F)F)c1	151.0	–	–	–	–	–	–
COc1ccc(C=O)cc1CSc1ccccn1	–	–	–	–	·	·	·
CNC(=O)C(=O)Nc1c(C)cc(C)cc1C	–	–	–	134.0	-1.0[inhibitor]	–	0.0
COc1ccc(NC(=O)COC(=O)c2ccc([N+](=O)[O-])o2)cc1Cl	–	–	–	131	–	–	–
COc1cccc2cc(-c3cc(=O)oc4ccc(OCC(C)=O)cc34)oc12	–	–	–	–	·	·	·
CCCC[C@@H](CNC)NC[C@H](NCCCCC1CCCCC1)C(C)C	–	–	30.0	–	–	–	–
CCOc1ccccc1Nc1cc(C)nc2nc(C)nn12	–	–	–	–	·	·	·
COc1ccc(N=c2oc3ccc(OC)cc3cc2-c2nc3ccccc3[nH]2)cc1	–	–	–	124	–	–	–
Cc1[nH]c2ccccc2c1/C=N/Nc1nc2ccccc2[nH]1	140	–	–	–	–	–	–
CC(C)(c1ccccc1)c1ccc(OCCCNCCO)cc1	145	–	–	–	–	–	–
CCC(C)N(C)C1CCN(C(=S)Nc2cccc(SC)c2)CC1 (stereo not drawn)	–	–	–	–	·	·	·
Cc1cccc2c(=O)c(C(=O)NCCCN3CCOCC3)c[nH]c12	–	–	–	71.0[inhibitor]	–	–	–
CN(C)CCNc1oc(COc2ccc(-c3ccccc3)cc2)nc1C#N	150	–	–	–	–	–	–
CC(C)(C)c1ccccc1OCCOCCNCc1ccccc1	–	–	–	–	·	·	·
CN1CCc2c(sc3nc(SCC(N)=O)n(-c4ccc(Cl)cc4)c(=O)c23)C1	–	–	–	–	·	·	·
COc1ccc(OCC(O)CNCCOc2ccccc2OC)c(C(C)(C)C)c1 (stereo not drawn)	147	–	25	–	–	–	–
Cc1cc([N+](=O)[O-])c(C)cc1-c1ccc(/C=N/NC(=O)Cn2nnnc2N)o1	–	–	–	–	·	·	·
CN1CCN(C2=Cc3ccccc3Sc3cc(F)ccc32)CC1	136	–	–	–	–	–	–
C=CCN1C(=O)C(Cc2ccc(F)cc2)S/C1=N/N=C/c1cccs1 (stereo not drawn)	–	–	–	–	·	·	·
O=C(c1ccc(CNc2c(N3CCCC3)c(=O)c2=O)cc1)N1CC=C(c2ccccc2)CC1	–	–	–	–	·	·	·
Nn1cnc2c(c1=O)C1(CCCCC1)Cc1ccccc1-2	–	–	–	141	–	–	–
Cc1cccc(NC(=O)c2ccc([N+](=O)[O-])cc2Cl)n1	–	–	–	137	–	–	–
CCn1c(SCC(=O)c2ccccc2)nc2sc3c(c2c1=O)CCN(C)C3	–	–	–	130.0	–	–	–
CN1CCN(C2=Cc3ccc(Cl)cc3Sc3ccc(F)cc32)CC1	150	–	27	–	–	–	–

High-throughput results from PubChem BioAssay.
